According to PubChem BioAssay (NCATS):
Results filed as inconclusive are left out. Unmarked numbers belong to inactive results. Active and inactive are the calls of the source. The call rests on the fitted dose curve; in most records, active means well fitted curve in the direction sought with a large enough effect; inconclusive means small, poorly fitted or top-dose-only effect, or another doubt; inactive means no such curve, though single readings can be large or run the other way. Non-standard residues stand in square brackets, D forms with d. Residues, ends and D or L forms follow the SMILES beside them. *: point of attachment. Sta = CC(C)C[C@H](N)[C@@H](O)CC(=O)O; Isovaleryl = CC(C)CC(=O)*

The compounds below were run against Protein phosphatase 1D (Homo sapiens) (UniProt O15297) (assay: Rhodamine-PBP qHTS Assay for Modulators of WT P53-Induced Phosphatase 1 (WIP1) (AID 1347425)). Details: recombinant WIP1, Rhodamine-PBP phosphate fluorescence, real-time; series mostly up to 57.5 µM; activity change, negative = inhibition: at the top concentration.
Protein phosphatase 1D (Homo sapiens), sequence (O15297 whole entry, looked up): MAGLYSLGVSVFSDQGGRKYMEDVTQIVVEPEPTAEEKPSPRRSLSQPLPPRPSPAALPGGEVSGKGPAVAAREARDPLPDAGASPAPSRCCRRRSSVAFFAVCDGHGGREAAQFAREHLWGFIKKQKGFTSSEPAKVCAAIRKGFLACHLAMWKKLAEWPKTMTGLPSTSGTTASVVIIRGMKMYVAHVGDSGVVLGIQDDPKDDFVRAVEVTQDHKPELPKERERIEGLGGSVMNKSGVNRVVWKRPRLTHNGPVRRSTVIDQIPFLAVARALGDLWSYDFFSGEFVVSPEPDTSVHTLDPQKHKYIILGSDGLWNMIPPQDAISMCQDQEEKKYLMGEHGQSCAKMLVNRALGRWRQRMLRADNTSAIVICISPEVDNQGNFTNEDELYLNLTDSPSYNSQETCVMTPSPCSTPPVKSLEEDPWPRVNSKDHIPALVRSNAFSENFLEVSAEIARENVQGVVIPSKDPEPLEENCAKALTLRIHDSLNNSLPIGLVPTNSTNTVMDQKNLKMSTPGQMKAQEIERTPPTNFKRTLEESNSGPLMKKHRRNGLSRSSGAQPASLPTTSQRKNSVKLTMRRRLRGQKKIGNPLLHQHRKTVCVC
Text: Assay Provider (PI): Nathan Coussens Ph.D.
National Center for Advancing Translational Sciences (NCATS), Rockville, MD
National Institute of Health (NIH), Bethesda, Maryland
WT P53-Induced Phosphatase 1 (WIP1) is a member of the magnesium-dependent serine/threonine protein phosphatase (PPM) family and is induced by P53 in response to DNA damage. In several human cancers, the WIP1 protein is overexpressed, which is generally associated with a worse prognosis. Although WIP1 is an attractive therapeutic target, no potent, selective, and bioactive small-molecule modulator with favorable pharmacokinetics has been reported. Phosphatase enzymes are among the most challenging targets for small molecules because of the difficulty of achieving both modulator selectivity and bioavailability. Another major obstacle has been the availability of robust and physiologically relevant phosphatase assays that are suitable for high-throughput screening.
Here, we describe two orthogonal biochemical WIP1 activity assays that utilize phosphopeptides from native WIP1 substrates. We optimized a RapidFire MS assay to quantify the enzymatically dephosphorylated peptide reaction product in a 384-well format. Additionally, a redshifted Rhodamine-PBP fluorescence assay was optimized in a 1,536-well format to enable real-time WIP1 activity measurements through the detection of the orthogonal reaction product, Pi. We validated these two optimized assays by quantitative high-throughput screening against the National Center for Advancing Translational Sciences (NCATS) Pharmaceutical Collection and used secondary assays to confirm and evaluate inhibitors identified in the primary screen.
SEQUENCE No. (e.g., 1, 2, 3, etc.); […] (e.g., Cells, Incubation, Reagent, etc.); VALUE; DESCRIPTION
1; Reagent; 3 uL; WIP1 (6.7 nM), Rh-PBP (13.3 uM), columns 1-48
3; Library Compounds; 23 nL; NCATS Pharmaceutical Collection, column 5-48
4; Control Compounds; DMSO in column 2, GSK2830371 (57.5 uM, final) in 3-fold serial dilutions in column 3, GSK2830371 (1.15 uM, final) in column 4
5; Time; 1 hr; incubation
6; Detection; fluorescence (f0); ViewLux, excitation filter = 525 nm, emission filter = 598 nm
7; Reagent; 1 uL; VEPP-pS-QETFS (40 uM), columns 2-48
8; Detection; fluorescence (f1); ViewLux, excitation filter = 525 nm, emission filter = 598 nm
NOTES (numbers refer to sequence above)
1 & 2; Black medium binding Greiner 1536-well plates (# 789176-F); assay buffer: 50 mM Tris-HCl pH 7.5, 30 mM MgCl2, 1mM TCEP, 0.1 mM EGTA, 75 ug/mL BSA; dispensed with a BioRaptr liquid handler (Beckman Coulter).
3 & 4; Kalypsys pintool (equipped with 1536 pinhead, Wako USA) transfer. Tip wash sequence: DMSO, methanol, 3 sec vacuum dry.
5; Room temperature incubation.
7; VEPPL-pS-QETFS in assay buffer dispensed with a BioRaptr; final reaction conditions: 5 nM WIP1, 10 uM VEPPL-pS-QETFS, 10 uM Rh-PBP, 50 mM Tris-HCl pH 7.5, 30 mM MgCl2, 1 mM TCEP, 0.1 mM EGTA, 75 ug/mL BSA.
8; Measurement taken at 1 min intervals for 11 min. Delta readout = f1 - f0.

| SMILES | activity change, negative = inhibition | outcome |
| --- | --- | --- |
| CCCc1cc(=O)[nH]c(=S)[nH]1 | 8.42% | – |
| Cc1cc(=O)c2c(O)c3c(O)cc(=O)c4c3c3c(cc(O)c1c23)C(C)(C)C=4O | 9.04% [at 23.8 µM] | – |
| CCN(CC)C(=S)SSC(=S)N(CC)CC | – | inactive |
| CC(C)[C@H](N)C(=O)OCCOCn1cnc2c(=O)[nH]c(N)nc21 | 2.98% | – |
| CNC[C@H](O)c1ccc(O)c(O)c1 | -6.8% [at 23.8 µM] | – |
| Oc1ccc(OCc2ccccc2)cc1 | 0.61% | – |
| Cc1c(C(=O)NN2CCCCC2)nn(-c2ccc(Cl)cc2Cl)c1-c1ccc(Cl)cc1 | 20.6% | – |
| O=C(O)c1cccnc1Nc1cccc(C(F)(F)F)c1 | -4.85% | – |
| Nc1cc(C(Cl)=C(Cl)Cl)c(S(N)(=O)=O)cc1S(N)(=O)=O | -0.826% | – |
| CC(C)c1nc(CN(C)C(=O)N[C@H](C(=O)N[C@@H](Cc2ccccc2)C[C@H](O)[C@H](Cc2ccccc2)NC(=O)OCc2cncs2)C(C)C)cs1 | 8.58% | – |
| COc1cc(Nc2c(C#N)cnc3cc(OCCCN4CCN(C)CC4)c(OC)cc23)c(Cl)cc1Cl | 69.3% | – |
| Cc1ccc(C)c(OCCCC(C)(C)C(=O)O)c1 | -3.86% | – |
| COCCCN1CCC(NC(=O)c2cc(Cl)c(N)c3c2OCC3)CC1 | 3.71% | – |
| CCc1nc(N)nc(N)c1-c1ccc(Cl)cc1 | 16.7% | – |
| COc1cc2c(N3CCN(C(=O)Nc4ccc(OC(C)C)cc4)CC3)ncnc2cc1OCCCN1CCCCC1 | 23.7% | – |
| O=C1CCc2ccc(OCCCCN3CCN(c4cccc(Cl)c4Cl)CC3)cc2N1 | 22.1% | – |
| COc1cc(OC)c(C(=O)CCCN2CCCC2)c(OC)c1 | 13.1% | – |
| O=C(NCC1CCCCN1)c1cc(OCC(F)(F)F)ccc1OCC(F)(F)F (stereo not given) | 2.84% | – |
| CCC[C@@H]1C[C@@H](C(=O)N[C@@H]([C@H]2O[C@H](SC)[C@H](O)[C@@H](O)[C@H]2O)[C@@H](C)O)N(C)C1 | 10.4% | – |
| CCCCCCCCOc1ccccc1C(=O)Nc1ccc(C(=O)OCC[N+](C)(CC)CC)cc1 | 49.1% | – |

| SMILES | activity change, negative = inhibition | outcome |
| --- | --- | --- |
| Cc1ncc([N+](=O)[O-])n1CC(C)O (stereo not given) | 3.71% | – |
| CCN(CC)CCOc1ccc(Cc2ccccc2)cc1 | 11.4% | – |
| CN(C)c1ccc(O)c2c1C[C@H]1C[C@H]3[C@H](N(C)C)C(=O)C(C(N)=O)=C(O)[C@@]3(O)C(=O)C1=C2O | -5.71% | – |
| CC1=C(C)C(=O)C(C(CCCCCC(=O)O)c2ccccc2)=C(C)C1=O (stereo not given) | -26.1% | – |
| CCCCN(CCCC)CCC(O)c1cc2c(Cl)cc(Cl)cc2c2cc(C(F)(F)F)ccc12 (stereo not given) | 17.4% | – |
| CC1=C(C(=O)O)N2C(=O)[C@@H](NC(=O)[C@H](N)C3=CCC=CC3)[C@H]2SC1 | -12.6% | – |
| COc1cc2nc(N3CCN(C(=O)C4CCCO4)CC3)nc(N)c2cc1OC (stereo not given) | -13.7% | – |
| Cc1cc2cc3c(C)cc(=O)oc3c(C)c2o1 | -4.25% | – |
| CN1C(C(=O)Nc2ccccn2)=C(O)c2sccc2S1(=O)=O | 6.26% | – |
| CCCCC(CC)COC(=O)C(C#N)=C(c1ccccc1)c1ccccc1 (stereo not given) | -4.77% | – |
| Cc1cc(=O)oc2cc(O)ccc12 | 4.2% | – |
| Cc1cc2c(s1)Nc1ccccc1N=C2N1CCN(C)CC1 | 14.5% | – |
| COCCCOc1ccnc(CS(=O)c2nc3ccccc3[nH]2)c1C (stereo not given) | 10.1% | – |
| CC(C)C[C@H](NC(=O)[C@H](Cc1ccccc1)NC(=O)c1cnccn1)B(O)O | 7.5% | – |
| c1ccc2[nH]c(-c3cscn3)nc2c1 | 3.84% | – |
| COC(=O)C1=C(C)NC(C)=C(C(=O)OC(C)C)C1c1cccc2nonc12 (stereo not given) | -23.6% | – |
| CC(S)C(=O)NCC(=O)O (stereo not given) | 18.1% | – |
| Cc1cccc(C)c1OCC(=O)N[C@@H](Cc1ccccc1)[C@@H](O)C[C@H](Cc1ccccc1)NC(=O)[C@H](C(C)C)N1CCCNC1=O | 6.57% | – |
| CC[C@]1(O)C[C@H]2CN(CCc3c([nH]c4ccccc34)[C@@](C(=O)OC)(c3cc4c(cc3OC)N(C=O)[C@H]3[C@@](O)(C(=O)OC)[C@H](OC(C)=O)[C@]5(CC)C=CCN6CC[C@]43[C@@H]65)C2)C1 | 25.1% | – |
| CC(C)CC(=O)N[C@H](C(=O)N[C@H](C(=O)N[C@@H](CC(C)C)[C@@H](O)CC(=O)N[C@@H](C)C(=O)N[C@@H](CC(C)C)[C@@H](O)CC(=O)O)C(C)C)C(C)C (Isovaleryl-VV[Sta]A[Sta]-OH) | 15.8% | – |
